SMILES strings stand for the structures. Results filed as inconclusive are left out. Activity calls are given as the source filed them. How the source made its calls: active means hit-call score of the fitted dose curve at least 0.9, where 1 is the maximum; inconclusive means response in the unintended direction; inactive means score below 0.9.

Sequence of human Complement Component 5, Anaphylatoxin Receptor (C5a), C5AR1 (gene 728) (P21730 whole entry, looked up): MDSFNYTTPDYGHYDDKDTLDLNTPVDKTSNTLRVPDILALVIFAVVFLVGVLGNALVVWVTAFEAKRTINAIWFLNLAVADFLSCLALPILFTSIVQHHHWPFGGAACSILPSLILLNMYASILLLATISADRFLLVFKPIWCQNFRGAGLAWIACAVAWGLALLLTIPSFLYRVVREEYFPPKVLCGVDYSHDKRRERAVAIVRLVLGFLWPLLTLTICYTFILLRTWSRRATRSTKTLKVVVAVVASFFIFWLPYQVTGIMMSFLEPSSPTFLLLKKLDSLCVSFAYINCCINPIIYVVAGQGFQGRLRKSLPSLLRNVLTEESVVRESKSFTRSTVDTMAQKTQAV

This assay addresses human Complement Component 5, Anaphylatoxin Receptor (C5a), C5AR1 (gene 728) (UniProt P21730). As to the kind of experiment: NVS_GPCR_hC5a: NovaScreen (NVS) G Protein-Coupled Receptor Assay for human Complement Component 5, Anaphylatoxin Receptor (C5a). Here is the method:
NVS_GPCR_hC5a is a biochemical, single-readout assay that uses extracted gene-proteins from U937 in a cell-free assay. Measurements were taken 2 hours after chemical dosing in a 96-well plate.NVS_GPCR_hC5a is one of one assay component(s) measured or calculated from the NVS_GPCR_hC5a assay. It is designed to make measurements of radioligand binding, a form of binding reporter, as detected with scintillation counting signals by Filter-based radiodetection technology.Data from the assay component NVS_GPCR_hC5a was analyzed into 1 assay endpoint. This assay endpoint, NVS_GPCR_hC5a, was analyzed in the positive analysis fitting direction relative to DMSO as the negative control and baseline of activity. Using a type of binding reporter, loss-of-signal activity can be used to understand changes in the binding as they relate to the gene C5AR1. Furthermore, this assay endpoint can be referred to as a primary readout, because the performed assay has only produced 1 assay endpoint. To generalize the intended target to other relatable targets, this assay endpoint is annotated to the gpcr intended target family, where the subfamily is rhodopsin-like receptor.
Binding assays used specific radioligands (tritiated, iodinated) with non-radioactive competitive displacement ligands in agonist or antagonist protocols (as indicated) and various reference compounds and inhibitors to titrate specific binding to receptors and transporters. Most enzyme assays (CYPs, kinases, phosphatases, proteases, HDACs) used recombinant protein and specific substrates (fluorescence mostly, some colorimetric and radioactive) and inhibitors, followed by a biochemical separation of substrate and product. All assays for the biochemical HTS were initially run in duplicate at a single concentration (10 uM for CYP450 assays and 25 uM for all others). Assay-chemical combinations meeting a pre-defined threshold (e.g., 30% inhibition and other criteria defined below) were then run in singleton concentration-response format with maximum concentration of 20 uM for CYPs and 50 uM for all others. Each assay was run with positive and negative controls, and concurrent controls on every plate. The follow-up (secondary) screen tested active chemical-pairs in concentration series, as well as a few additional assays not tested in the primary screen, some selected negative inactives, and several cases re-run in the concentration series for confirmatory purposes.
Take `CCC[CH2][Sn]([Cl])([CH2]CCC)[CH2]CCC`: the result was inactive.

For `CCCCCCCCCC`, the outcome was inactive.

As to `C=CCc1cc(S(=O)(=O)c2ccc(O)c(CC=C)c2)ccc1O`, the compound was classed as inactive.

As a reminder, the AC50 is the concentration at which the activity in the assay is half-maximal. For the compound `[Cl-].[Cl-].[Hg+2]`, the AC50 is 25 µM (active).

On to `C#CCOS(=O)OC1CCCCC1Oc1ccc(C(C)(C)C)cc1` (centres undefined), for which the call was inactive.

`CCCCCCCCCC[N+](C)(C)CCCCCCCCCC`: the AC50 is 42.3 µM (active).

For the compound `CCOC(=O)O[C@H](C)OC(=O)c1ccc2c(c1)cc(C(=O)NC1CCN(C(C)C)CC1)n2Cc1cc(-c2ccc(Cl)s2)on1`, the AC50 was 39.6 µM (active).

With `CCC(C)(C)C(=O)OC1=C(c2ccc(Cl)cc2Cl)C(=O)OC12CCCCC2`, the call was inactive.

For `COc1cc(OC)nc(NC(=O)NS(=O)(=O)c2ncccc2OCC(F)(F)F)n1`, the outcome was inactive.

For `CCOC(=O)NCCOc1ccc(Oc2ccccc2)cc1`, the outcome was inactive.

Consider `Oc1ccc(C(c2ccc(O)cc2)C(Cl)(Cl)Cl)cc1`, for which the compound was classed as inactive.

In the case of `COC(=O)c1c(C(F)F)nc(C(F)(F)F)c(C2=NCCS2)c1CC(C)C`, the compound was classed as inactive.

With `CC1(C)C(C=C(Cl)Cl)C1C(=O)OC(C#N)c1cccc(Oc2ccccc2)c1` (centres undefined), the compound was classed as inactive.

As to `COc1ccc(C(c2ccc(OC)cc2)C(Cl)(Cl)Cl)cc1`, the call was inactive.

The values above are taken from PubChem BioAssay AID2283260 (EPA ToxCast).
